PubChem BioAssay (NCATS)
Records with an inconclusive call do not appear. Calls of active or inactive are those of the source. Calls come from the whole dose curve; as a rule, active = well fitted cell-killing curve with a large enough effect; inconclusive = small, poorly fitted or top-dose-only effect, or effect the other way; inactive = flat fitted curve, though single readings scatter.

Legend:
Test in all cases: Primary qHTS to identify gynecologic anti-cancer compounds using libraries of approved drugs and bioactive compounds (AID 1345084); note: nearly all actives have a fitted effect of over 55% in size
C33A = details: Gynecologic cancer cell panel viability, ATPlite luminescence, 48 h; series mostly up to 57.5 µM
Method in brief: (§1)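 48 h compound exposure at 37 C, 5% CO2; five-point qHTS. ATPlite luminescence readout of cell ATP.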

CAOV3 = details: Gynecologic cancer cell panel viability, ATPlite luminescence, 48 h; series mostly up to 57.5 µM
Method in brief: as §1

CASKI = details: Gynecologic cancer cell panel viability, ATPlite luminescence, 48 h; series mostly up to 57.5 µM
Method in brief: as §1

Es-2 = details: Gynecologic cancer cell panel viability, ATPlite luminescence, 48 h; series mostly up to 57.5 µM
Method in brief: as §1

HeLa = details: Gynecologic cancer cell panel viability, ATPlite luminescence, 48 h; series mostly up to 57.5 µM
Method in brief: as §1

Hek293T = details: Gynecologic cancer cell panel viability, ATPlite luminescence, 48 h, control line for the selectivity index; series mostly up to 57.5 µM
Method in brief: as §1

JEG-3 = details: Gynecologic cancer cell panel viability, ATPlite luminescence, 48 h; series mostly up to 57.5 µM
Method in brief: as §1

OV90 = details: Gynecologic cancer cell panel viability, ATPlite luminescence, 48 h; series mostly up to 57.5 µM
Method in brief: as §1

PA-1 = details: Gynecologic cancer cell panel viability, ATPlite luminescence, 48 h; series mostly up to 57.5 µM
Method in brief: as §1

SKOV3 = details: Gynecologic cancer cell panel viability, ATPlite luminescence, 48 h; series mostly up to 57.5 µM
Method in brief: as §1

Tov-21-G = details: Gynecologic cancer cell panel viability, ATPlite luminescence, 48 h; series mostly up to 57.5 µM
Method in brief: as §1

Tov112D = details: Gynecologic cancer cell panel viability, ATPlite luminescence, 48 h; series mostly up to 57.5 µM
Method in brief: as §1
% is set by controls: 0 for no effect and ±100 for the full control effect.

COCCCNC(=O)c1ccc(Cn2c(=O)c3ccccc3n(Cc3ccc(C(C)C)cc3)c2=O)cc1
inactive: Potency (C33A) | Potency (CAOV3) | Potency (CASKI) | Potency (Es-2) | Potency (HeLa) | Potency (Hek293T) | Potency (JEG-3) | Potency (OV90) | Potency (PA-1) | Potency (SKOV3) | Potency (Tov-21-G) | Potency (Tov112D)

COc1c(C(C)C)c(O)c(O)c2c1C(OC)[C@H]1OC(=O)[C@@]23CCCC(C)(C)[C@H]13 (some centres not stated)
inactive: Potency (C33A) | Potency (CAOV3) | Potency (CASKI) | Potency (Es-2) | Potency (HeLa) | Potency (Hek293T) | Potency (JEG-3) | Potency (OV90) | Potency (PA-1) | Potency (SKOV3) | Potency (Tov-21-G) | Potency (Tov112D)

Nc1nc2c(s1)CCN(Cc1ccc(Cl)cc1)CC2
inactive: Potency (C33A) | Potency (CAOV3) | Potency (CASKI) | Potency (Es-2) | Potency (HeLa) | Potency (Hek293T) | Potency (JEG-3) | Potency (OV90) | Potency (PA-1) | Potency (SKOV3) | Potency (Tov-21-G) | Potency (Tov112D)

C[C@@H]1C[C@H]2O[C@@]3(O[C@@H]2C(C)(C)O)C(O)[C@@]2(C)C4CCC5C(C)(C)[C@@H](O[C@H]6OC[C@H](O)[C@@H](O)[C@@H]6O)CC[C@@]56C[C@@]46CC[C@]2(C)C13 (some centres not stated)
inactive: Potency (C33A) | Potency (CAOV3) | Potency (CASKI) | Potency (Es-2) | Potency (HeLa) | Potency (Hek293T) | Potency (JEG-3) | Potency (OV90) | Potency (PA-1) | Potency (SKOV3) | Potency (Tov-21-G) | Potency (Tov112D)

CC1(C)Oc2ncnc(N)c2N=C1c1ccc(C23CCC(CC(=O)O)(CC2)CC3)cc1
inactive: Potency (C33A) | Potency (CAOV3) | Potency (CASKI) | Potency (Es-2) | Potency (HeLa) | Potency (Hek293T) | Potency (JEG-3) | Potency (OV90) | Potency (PA-1) | Potency (SKOV3) | Potency (Tov-21-G) | Potency (Tov112D)

O=[N+]([O-])c1ccc(Oc2ccc3c(c2)CCC(c2ccccc2)O3)nc1 (configuration not stated)
inactive: Potency (C33A) | Potency (CAOV3) | Potency (CASKI) | Potency (Es-2) | Potency (HeLa) | Potency (Hek293T) | Potency (JEG-3) | Potency (OV90) | Potency (PA-1) | Potency (SKOV3) | Potency (Tov-21-G) | Potency (Tov112D)

COc1c(F)cccc1C(=O)N1C[C@@H](C)CC[C@H]1CNc1ccc(Br)cn1
inactive: Potency (C33A) | Potency (CAOV3) | Potency (CASKI) | Potency (Es-2) | Potency (HeLa) | Potency (Hek293T) | Potency (JEG-3) | Potency (OV90) | Potency (PA-1) | Potency (SKOV3) | Potency (Tov-21-G) | Potency (Tov112D)

CC1(C)CCCC2(C)C1C(=O)C=C(C(=O)O)C2(O)C(=O)O (configuration not stated)
inactive: Potency (C33A) | Potency (CAOV3) | Potency (CASKI) | Potency (Es-2) | Potency (HeLa) | Potency (Hek293T) | Potency (JEG-3) | Potency (OV90) | Potency (PA-1) | Potency (SKOV3) | Potency (Tov-21-G) | Potency (Tov112D)

CN(C)CC#CCCC(=O)C(O)(c1ccccc1)C1CCC1 (configuration not stated)
inactive: Potency (C33A) | Potency (CAOV3) | Potency (CASKI) | Potency (Es-2) | Potency (HeLa) | Potency (Hek293T) | Potency (JEG-3) | Potency (OV90) | Potency (PA-1) | Potency (SKOV3) | Potency (Tov-21-G) | Potency (Tov112D)

Cc1nc2c(C(F)(F)F)cccc2nc1-c1ccc(-c2cccc(S(C)(=O)=O)c2)cc1
inactive: Potency (C33A) | Potency (CAOV3) | Potency (CASKI) | Potency (Es-2) | Potency (HeLa) | Potency (Hek293T) | Potency (JEG-3) | Potency (OV90) | Potency (PA-1) | Potency (SKOV3) | Potency (Tov-21-G) | Potency (Tov112D)

O=C(Nc1ccccc1C(=O)NC1CCCCNC1=O)c1cc2ccccc2s1 (configuration not stated)
inactive: Potency (C33A) | Potency (CAOV3) | Potency (CASKI) | Potency (Es-2) | Potency (HeLa) | Potency (Hek293T) | Potency (JEG-3) | Potency (OV90) | Potency (PA-1) | Potency (SKOV3) | Potency (Tov-21-G) | Potency (Tov112D)

O=C(NCCN1CCN(c2cccc3c2OCCO3)CC1)c1ccc(F)cc1
inactive: Potency (C33A) | Potency (CAOV3) | Potency (CASKI) | Potency (Es-2) | Potency (HeLa) | Potency (Hek293T) | Potency (JEG-3) | Potency (OV90) | Potency (PA-1) | Potency (SKOV3) | Potency (Tov-21-G) | Potency (Tov112D)

COc1cc(CCc2ccc(OCC=C(C)C)cc2)cc(OC)c1OC
inactive: Potency (C33A) | Potency (CAOV3) | Potency (CASKI) | Potency (Es-2) | Potency (HeLa) | Potency (Hek293T) | Potency (JEG-3) | Potency (OV90) | Potency (PA-1) | Potency (SKOV3) | Potency (Tov-21-G) | Potency (Tov112D)

C[C@H]1CC[C@@]2(OC1)O[C@H]1CC3[C@@H]4CC[C@@H]5C[C@@H](O[C@@H]6O[C@H](CO)[C@@H](O[C@@H]7O[C@H](CO[C@@H]8OC[C@@H](O)[C@H](O)[C@H]8O)[C@@H](O[C@@H]8O[C@H](CO)[C@H](O)[C@H](O)[C@H]8O)[C@H](O)[C@H]7O)[C@H](O)[C@H]6O)CC[C@]5(C)C4CC[C@]3(C)[C@H]1[C@@H]2C (some centres not stated)
inactive: activity change, negative = cytotoxicity (C33A) -0.589% [at 11.6 µM] | activity change, negative = cytotoxicity (CAOV3) 0.154% [at 11.6 µM] | activity change, negative = cytotoxicity (CASKI) -0.139% [at 11.6 µM] | activity change, negative = cytotoxicity (Es-2) -0.634% [at 11.6 µM] | activity change, negative = cytotoxicity (HeLa) 17.3% [at 11.6 µM] | activity change, negative = cytotoxicity (Hek293T) -0.448% [at 11.6 µM] | activity change, negative = cytotoxicity (JEG-3) -1.5% [at 11.6 µM] | activity change, negative = cytotoxicity (OV90) -9.4% [at 11.6 µM] | activity change, negative = cytotoxicity (PA-1) -0.202% [at 11.6 µM] | activity change, negative = cytotoxicity (SKOV3) 11% [at 11.6 µM] | activity change, negative = cytotoxicity (Tov-21-G) -1.12% [at 11.6 µM] | activity change, negative = cytotoxicity (Tov112D) 3.54% [at 11.6 µM]

CC(=O)OC1C(O)CC2(C)C(CCC3(C)C2CC=C2C4C5(CCC(CO[C@@H]6O[C@H](CO)[C@@H](O)[C@H](O)[C@H]6O)(OC5=O)C4(C)O)C(O)CC23C)C1(C)C (some centres not stated)
inactive: Potency (C33A) | Potency (CAOV3) | Potency (CASKI) | Potency (Es-2) | Potency (HeLa) | Potency (Hek293T) | Potency (JEG-3) | Potency (OV90) | Potency (PA-1) | Potency (SKOV3) | Potency (Tov-21-G) | Potency (Tov112D)

COC1CCN(C(=O)c2cc(Cc3n[nH]c(=O)c4ccccc34)ccc2F)CC1
inactive: Potency (C33A) | Potency (CAOV3) | Potency (CASKI) | Potency (Es-2) | Potency (HeLa) | Potency (Hek293T) | Potency (JEG-3) | Potency (OV90) | Potency (PA-1) | Potency (SKOV3) | Potency (Tov-21-G) | Potency (Tov112D)
